Source: PubChem BioAssay (National Center for Advancing Translational Sciences (NCATS))
Sampled rows, rich in hits. Any-hit rate of the full collection: about 21%.
Pf growth 96h = P. falciparum growth inhibition at 96 hour, primary screen for plastid delayed-death inhibitors; AID 504834; Potency, µM (highest dose often 28.7 µM), most hits filed as inhibitors; P. falciparum luciferase reporter growth, 96 h; 320,000 compounds, 6.9% hits; active means well fitted inhibition curve with a large enough effect; inconclusive means small, poorly fitted or top-dose-only effect, or another doubt; inactive means no such curve, though single readings can be large or run the other way
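Plates of compound plus infected erythrocytes (2% hematocrit, 0.05% parasitemia final) incubate 96 hours, 37 C, 5% CO2. Detection reagent added; reduced luminescence from the parasites' luciferase reporter flags inhibition.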
Cycloheximide cs = counter-screen for Shiga toxin inhibitors: cycloheximide protein synthesis inhibition. cell reporter, cycloheximide protein synthesis inhibition counterscreen. max response, %. 300,000 compounds, 12% hits. AID 2314; in the data active means max response mostly above about 13%, no sharp cut-off; inactive means mostly below about 14%; further: read at 38.3 µM for the half of the compounds with a filed dose
Pf growth 48h = inhibits P. falciparum growth in the first generation, 48 h; Potency, µM (highest dose often 28.7 µM), hits mostly inhibitors; P. falciparum luciferase growth in erythrocytes, 48 h; 310,000 compounds, 5.9% hits; active means well fitted inhibition curve with a large enough effect; inconclusive means small, poorly fitted or top-dose-only effect, or another doubt; inactive means no such curve, though single readings can be large or run the other way
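Read-out is firefly luciferase luminescence from an integrated reporter in P. falciparum, so falling signal marks reduced parasite growth. Infected erythrocytes were at 2% hematocrit and 0.1% parasitemia (final) in Albumax-supplemented RPMI 1640.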
SARS PLpro yeast = blocks SARS-CoV papain-like protease in a yeast assay; 330,000 compounds, 0.19% hits; S. cerevisiae expressing SARS-CoV PLpro, growth rescue; Potency, µM (series often up to 32.9 µM), hits mostly activators; further: nearly all actives have a fitted effect of over 55% in size
Shiga inhibitor = blocks Shiga toxin action in Vero cells; 290,000 compounds, 9.2% hits; Vero cells, Shiga toxin protein synthesis inhibition reporter; inhibition, % at 38.7 µM; in the data active means inhibition mostly above about 28%, no sharp cut-off; inactive means mostly below about 43%
NS1 function inh = influenza NS1 inhibition | 270,000 compounds, 0.4% hits | Potency, µM (doses to about 46.1 µM) | AID 2326; further: actives are rising curves; nearly all actives have a fitted effect of over 50% in size
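In this qHTS, NS1 from influenza A is expressed in budding yeast, where it slows growth. Cells are switched from glucose to 2% galactose medium (pH 6.0, -URA), treated with compound, and growth recovery is read at OD600.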
Of the large screens only hits and unclear results are named; the others gave an inactive call. Unless noted, the call rests on the fitted dose curve.

O=C(CSc1nc2cc(Cl)ccc2s1)c1cc2ccccc2o1	none (no result: Pf growth 96h)
O=C1COc2ccc(N3C(=O)C=CC3=O)cc2N1	none
CS(=O)(=O)c1cccc(C(=O)Nc2ccc(-c3nc4ccccc4[nH]3)cc2)c1	Pf growth 96h inconclusive, Pf growth 48h inconclusive, NS1 function inh inconclusive
COc1ccc(OC)c(/C=C/C(=O)c2ccc3c(c2)OCCO3)c1	Cycloheximide cs 25.2, Shiga inhibitor 26.2
CCCNC(=O)c1oc2ccc3c(c2c1C)C(O)CC(C)(C)O3 (stereo unspecified)	none
Cc1ccc(CNS(=O)(=O)c2ccc(C)s2)cc1	none
COC(=O)c1ccc(C(=O)OC)c(NC(=O)CSc2cccc[n+]2[O-])c1	Pf growth 96h 1.2µM, Pf growth 48h inconclusive
CCN(C(=O)COC(=O)C1CC1)c1c(N)n(Cc2ccccc2)c(=O)[nH]c1=O	Pf growth 96h inconclusive, Pf growth 48h inconclusive (no result: Cycloheximide cs, Shiga inhibitor, NS1 function inh)
CCC(CO)Nc1ncnc2c1cnn2-c1ccc(OC)cc1 (stereo unspecified)	Cycloheximide cs 37, Shiga inhibitor 53 (no result: Pf growth 48h)
COc1ccc(CNC(=O)c2noc(C)c2[N+](=O)[O-])cc1	none (no result: NS1 function inh)
Cc1ccnc(-n2c(C)cc(/C=N/NC(=O)COc3cccc4cccnc34)c2C)c1	none
Cc1ccc2[nH]c3c(=O)n4c(nc3c2c1)SCC4	Pf growth 96h inconclusive, Cycloheximide cs 24 (no result: NS1 function inh)
c1ccc(CSc2nnc(-c3c[nH]c4ccccc34)o2)cc1	Cycloheximide cs 48, Shiga inhibitor 169
Fc1ccc2[nH]c3c(N4CCc5ccccc5C4)ncnc3c2c1	Pf growth 96h 1.9µM, Pf growth 48h 2.9µM
COc1ccc(/C=N/Nc2cc(C)nc3c(C)cccc23)cc1	Pf growth 48h inconclusive
COc1ccc2c(=O)cc(-c3ccccc3F)oc2c1	Cycloheximide cs 41, Shiga inhibitor 54
CSc1ccccc1NC(=O)c1ccco1	Pf growth 96h inconclusive (no result: Pf growth 48h)
Fc1ccc(NC(=S)NCCc2ccccc2)c(F)c1F	Cycloheximide cs 35.5, Pf growth 48h inconclusive, Shiga inhibitor 109.3 (no result: NS1 function inh)
Cc1ccc(N2CC(=O)N(NC(=O)c3sc4nc(C)cc(C)c4c3N)CC2=O)cc1	none
CO[C@@H]1/C=C\O[C@]2(C)Oc3c(C)c(O)c4c(O)c(c(CN5CCN(C)CC5)c(O)c4c3C2=O)NC(=O)/C(C)=C\C=C[C@@H](C)[C@@H](O)[C@H](C)[C@@H](O)C(C)[C@H](OC(C)=O)[C@@H]1C (stereo partly specified)	none (no result: Pf growth 96h, Cycloheximide cs, Pf growth 48h, SARS PLpro yeast, Shiga inhibitor)
COc1ccccc1CNC(=O)Cn1ccsc1=N	none
COc1ccc(-c2csc(-c3cccnc3)n2)cc1C	Pf growth 96h inconclusive, Shiga inhibitor 90
O=C(c1ccc2c(c1)OCO2)N1CCc2ccccc21	Pf growth 96h inconclusive, Shiga inhibitor 58.7
CCCCCCCCSc1nnc(CSc2nc3nc(C)cc(C)n3n2)o1	Pf growth 96h inconclusive, Pf growth 48h 12µM
N#Cc1ccc(NC(=O)COc2ccc(-n3cnnn3)cc2)cc1	none (no result: Pf growth 96h, Cycloheximide cs, Pf growth 48h, Shiga inhibitor, NS1 function inh)
COc1ccccc1CN1CC(C(=O)N(C)CCc2nc3ccc(F)cc3[nH]2)CCC1=O (stereo unspecified)	Pf growth 96h 10µM
O=C(NC1CCCCC1)N(Cc1ccc(F)cc1)Cc1nc2ccccc2c(=O)[nH]1	Pf growth 48h 10.4µM
C=CCn1c(C)cc(C(=O)COc2nncc3ccccc23)c1C	Cycloheximide cs 68.9, Shiga inhibitor 159.0 (no result: Pf growth 48h)
Cc1ccnc(NC(=O)CSc2nnc3c(n2)[nH]c2ccccc23)c1	Cycloheximide cs 33.2, Shiga inhibitor 46.6
CCOc1ccc(C2c3[nH]c4ccccc4c3C[C@H]3C(=O)N(C4CC4)CC(=O)N23)cc1OC (stereo partly specified)	Pf growth 96h inconclusive
Cc1nc2sc(-c3ccccc3)cc2c(=O)n1/N=C/N(C)C	Cycloheximide cs 37, Shiga inhibitor 72
Cc1nc2ccccc2c(=O)n1NC(=O)Cc1ccc([N+](=O)[O-])cc1	none (no result: NS1 function inh)
Cc1cc(C(=O)COC(=O)c2ccccc2NCCO)c(C)n1CC1CCCO1 (stereo unspecified)	Cycloheximide cs 88.7, Shiga inhibitor 111.9
COc1cc(NC(=O)C2=C(N3CCOCC3)/C(=C\c3ccc(N(C)C)cc3)CCC2)cc(OC)c1OC	Pf growth 96h inconclusive, Cycloheximide cs 46, Pf growth 48h 15µM, Shiga inhibitor 77
O=C(CCc1c[nH]c2ccccc12)Nc1ncccc1O	Cycloheximide cs 16
CC(C)(C)NC(=O)CSc1nnc(-c2c[nH]c3ccccc23)o1	Pf growth 96h inconclusive, Cycloheximide cs 28.3, Pf growth 48h inconclusive, Shiga inhibitor 64.8
CC(C)(C)OC(=O)N1CCC(NC(=O)c2nc[nH]c2C(=O)N2CCN(c3ccccc3)CC2)CC1	none (no result: Pf growth 96h, Cycloheximide cs, Pf growth 48h, Shiga inhibitor, NS1 function inh)
Cc1ccc(CN2CCSc3sccc3C2=O)cc1	Pf growth 96h inconclusive
CCOC(=O)C1CCCN(C2=NC(=O)/C(=C/c3ccc(OC)cc3)S2)C1 (stereo unspecified)	Pf growth 96h inconclusive, Pf growth 48h 10µM
O=C(Nc1ccc(OC(F)F)c(Cl)c1)c1cccc(OC(F)F)c1	Cycloheximide cs 43, Shiga inhibitor 67 (no result: Pf growth 48h)
Cc1cccc(C)c1NC(=S)N(Cc1cccs1)C1CCCC1	Pf growth 96h inconclusive (no result: NS1 function inh)
COc1ccc(/C=N/NC(=O)Cc2cccs2)cc1	Pf growth 96h inconclusive, Cycloheximide cs 62, Shiga inhibitor 64
NNC(=O)c1cc2cc3ccccc3nc2s1	Pf growth 96h 13µM, Cycloheximide cs 45, Pf growth 48h inconclusive (no result: NS1 function inh)
O=C(Nc1ccccn1)C(=O)N1CCCCC1	Shiga inhibitor 47
CC(=O)c1ccc(O)c(CSC2=NCCS2)c1	none (no result: NS1 function inh)
COc1ccccc1CNC(=O)CCS(=O)(=O)c1ccc2c(c1)CC(C)N2C(=O)C1CC1 (stereo unspecified)	Pf growth 48h inconclusive
Cc1c(Br)c(C(=O)N2CCc3ccccc32)nn1C	Cycloheximide cs 91.4, Shiga inhibitor 61.6
FC(F)(F)c1cccc(Cc2noc(CN3CCCCC3c3ccccn3)n2)c1 (stereo unspecified)	Pf growth 96h inconclusive, Pf growth 48h inconclusive
COC(=O)c1ccccc1NC(=S)NC(NC(=O)c1ccco1)C(Cl)(Cl)Cl (stereo unspecified)	none
CC[n+]1c(/C=C/c2ccc(OC)c(OC)c2)ccc2ccccc21	Cycloheximide cs 26, Pf growth 48h 1µM, Shiga inhibitor 116
CC1Sc2ccc(S(=O)(=O)NCc3ccccc3)cc2NC1=O (stereo unspecified)	Pf growth 96h 13µM
N#Cc1c2c(c(Nc3ccc(O)cc3)n3c1nc1ccccc13)CCC2	Pf growth 48h inconclusive, SARS PLpro yeast inconclusive
Cc1ccc2[nH]c3c(N4CCc5ccccc5C4)ncnc3c2c1	Pf growth 96h inconclusive, Pf growth 48h inconclusive
COc1cc(NC(=O)CSc2nnc3c(C)cc4c(C)ccc(C)c4n23)c(C(=O)O)cc1OC	none
COc1cccc(CNC(=O)CCC2CCCN(C(=O)c3cccnc3SC)C2)c1 (stereo unspecified)	none
